Screening results deposited in PubChem BioAssay by Broad Institute.
TRPM1 prom inh = inhibitors of MITF-driven TRPM1 promoter in melanoma cells. SK-MEL-5 TRPM1 promoter luciferase, 24 h. inhibition, % at 12.5 µM. 330,000 compounds, 0.83% hits. AID 488899;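 active = mean inhibition across replicates of 60% or more, whatever share of single replicates reaches that level; inconclusive = some that reach 60%, reason not given; inactive = mean inhibition across replicates below 60%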
aSyn UTR inh = MLPCN primary screen, SNCA 5' untranslated region; 300,000 compounds, 0.82% hits; inhibition, % (tested at 7.5 µM); alpha-synuclein 5'UTR reporter, inhibitor activity; in the data active = inhibition above about 60%; inconclusive = no clear call, values can overlap the other calls;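 note: H4 neuroglioblastoma cells stably carrying SNCA 5'UTR luciferase fusion; 0% = DMSO wells and 100% = positive control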
Shn3 inh set2 = inhibitors of Schnurri-3 3'UTR reporter in osteoblasts; Clone20 osteoblast Shn3 3'UTR firefly luciferase, 24 h; inhibition, % at 12.5 µM; 360,000 compounds, 0.52% hits; AID 588674;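 active = mean inhibition of at least 75% with every replicate also reaching 75%; inconclusive = mean inhibition at least 75% but some replicate below; inactive = mean inhibition below 75%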;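 note: 0% = median of neutral control wells and 100% = pilot-screen positive control compound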
PAX8 inh HTS = lowers PAX8-driven luciferase in RMG-I cells; RMG-I TPO-luciferase reporter, SteadyGlo, 24 h; 360,000 compounds, 1.2% hits; AID 652154; inhibition, % at 12.6 µM;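 active = mean replicate inhibition at least 60% with every replicate also reaching 60%; inconclusive = only one of the two criteria is met; inactive = mean below 60% and not all replicates reaching 60%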;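 note: luciferase light reporting Pax8 driven TPO promoter activity; plate controls were median of neutral control wells for no effect and mitoxantrone controls for full effect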
LMP1 NFkB inh = inhibitors of Epstein-Barr LMP1-induced NF-kappaB reporter. LMP1-induced NF-kappaB luciferase reporter cells, luminescence. inhibition, % at 12.5 µM. 350,000 compounds, 0.69% hits. AID 504558; in the data active = inhibition above about 41%; inconclusive = no clear call, values can overlap the other calls;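 note: 0% = neutral control wells and 100% = reference inhibitor control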
* marks the source's active call; other numbers are inactive results; ? = inconclusive; . = not tested or not shown. An excerpt weighted towards active compounds, which were near 2.1% of everything screened.

SMILES	TRPM1 prom inh	aSyn UTR inh	Shn3 inh set2	PAX8 inh HTS	LMP1 NFkB inh
O=C(CN1C(=O)c2ccccc2C1=O)c1ccc(F)cc1	-11	-6	-12	-9	8
CCOc1ccc(NS(=O)(=O)c2cc(C(=O)NCCN3CCOCC3)ccc2C)cc1	-4	.	92*	-11	-1
c1ccc(-c2cc3nc(NCC4CC4)nc(NCC4CCCCC4)c3s2)cc1	.	.	88*	14	.
COc1ccc(-c2nn(-c3ccccc3)cc2/C=N/NC(=O)c2ccc(Br)o2)cc1	63*	-98	16	.	-33
CC(=O)Nc1ccc(OCCC[n+]2ccccc2)cc1	-2	11	-7	7	0
COc1cccc(/C=N/NC(=O)c2c(C)nc3ccc(Cl)cn23)c1O	70*	35	90*	27	61*
Nc1ccc(C(=O)N/N=C/c2cn(Cc3ccccc3)c3ccccc23)cc1	6	57	14	12	12
O=C1OCCC1Sc1nc2ccccc2[nH]1 (configuration not stated)	-2	15	-11	.	-3
CN=C1S/C(=C\c2ccc(O)c(OC)c2)C(=O)N1C	.	-110	.	-151	.
Cc1c(Cc2ccccc2)c(=O)oc2cc(OCC(=O)NCc3ccccn3)ccc12	14	-6	13	14	-1
CCN1CCN(Cc2ccc(NC(=O)c3cc(NC(=O)c4cnnc5ccccc45)cc(OC)c3)cc2C(F)(F)F)CC1	.	-13	16	2	-5
C[C@H](CO)N1C[C@H](C)[C@@H](CN(C)S(=O)(=O)c2ccc(Cl)cc2)OCCCC[C@H](C)Oc2ccc(NS(=O)(=O)c3ccc(Cl)cc3)cc2C1=O	.	.	.	87*	.
Cc1cc(C)cc(NC(=O)/C(C#N)=C/c2cn(CC(=O)NCc3ccco3)c3ccccc23)c1	84*	111*	73	16	-2
Cc1cc(-c2nc3ncccc3o2)ccc1NC(=O)c1ccc([N+](=O)[O-])o1	-3	.	-9	-4	-6
CC(=O)c1ccc(NC(=O)C(NC(=O)c2ccccc2)=C(C)C)cc1	-10	26	-4	8	-1
Cc1ccc(S(=O)(=O)CCC(=O)Nc2nc(-c3ccccn3)cs2)cc1	27	.	42	80*	16
CN(Cc1ccccc1)c1nc(-c2ccc([N+](=O)[O-])cc2)nc2ccccc12	2	26	24	.	15
O=C(CNC(=O)c1ccc(F)cc1)N/N=C/c1cc(Br)ccc1OCc1ccccc1	-10	-23	-9	11	-23
CCOc1cc([N+](=O)[O-])cc2c1C(=O)Nc1ccccc1O2	10	7	20	-2	69*
O=c1cc(CSc2ccc(Cl)cc2)nc(-c2ccccn2)[nH]1	67*	24	63	69*	17
C[C@@H]1CCCCO[C@H](CN(C)C(=O)Nc2ccc(C(F)(F)F)cc2)[C@H](C)CN([C@@H](C)CO)C(=O)c2cc(NC(=O)CCC(F)(F)F)ccc2O1	.	.	.	53	.
CCOC(=O)c1c(C(F)(F)F)cc(-c2ccc(F)cc2)nc1C	-8	-60	4	0	9
COc1ccc(CNCCC(c2ccccc2)c2ccc(OC(C)C)cc2)cc1OC (configuration not stated)	74*	0	61	21	-21
Cc1cc(C)c2ccc(N)nc2c1O	74*	65*	75	-6	2
CC(C)c1ccc2c(c1)CCC1C(C)(CN)CCCC21C (configuration not stated)	98*	97*	29	41	-1
SMILES	TRPM1 prom inh	aSyn UTR inh	Shn3 inh set2	PAX8 inh HTS	LMP1 NFkB inh
Cc1nc(N)nc(N)c1/C=C/C(C)(C)c1ccc(Cl)cc1	40	125*	70	68*	46*
Cc1cccc(S(=O)(=O)N2CCCc3ccccc32)c1	5	25	7	-22	48*
CCN(CC)c1ccc2cc(C(C)=O)c(=O)oc2c1	-9	-30	11	-45	-9
COc1cc(OC)c2c(-c3cccc(-c4ccc(CO)cc4)c3)cc(=O)oc2c1	77*	.	10	.	10
COc1ccc(CN(C)C(=O)c2ccc(NS(=O)(=O)c3ccc4[nH]c(=O)[nH]c4c3)cc2)c(OC)c1OC	1	.	5	0	-7
C[C@@H]1CCCCO[C@H](CN(C)C(=O)Nc2ccc(F)cc2)[C@@H](C)CN([C@@H](C)CO)C(=O)c2cc(NC(=O)Nc3ccc(C(F)(F)F)cc3)ccc2O1	.	.	.	95*	.
Cc1ccc(CSc2nc3ccccc3cc2C=O)cc1	58	93*	-4	.	17
COc1cc(NC(=S)N2CCN(CCO)CC2)cc(OC)c1	8	17	-3	11	69*
